Source: PubChem BioAssay (NCATS)
Values joined by “and” are separate entries in the source; they are usually repeats but may differ in a detail not shown here. Identical values can stand only once. Results filed as inconclusive are left out. Entries that show only a call come without a potency. Where a structure was tested more than once in an assay, its records may differ in their call. Active and inactive are the calls of the source. Calls come from the whole dose curve; as a rule, active = well fitted curve in the direction sought with a large enough effect; inconclusive = small, poorly fitted or top-dose-only effect, or another doubt; inactive = no such curve, though single readings can be large; an effect the other way counts as inactive or inconclusive.

Assay: P-glycoprotein substrates identified in KB-3-1 adenocarcinoma cell line, qHTS therapeutic library screen (AID 1346986); note: nearly all actives have a fitted effect of over 60% in size;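 note: potency is for cytotoxicity meaning loss of cell viability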
Conditions: KB-3-1 parental cells viability, CellTiter-Glo, 72 h; series mostly up to 44.5 µM
Summary of the method: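 Using luminescence to quantify ATP, parental and P-gp-overexpressing KB cells were compared after 72 h compound titration. KB-8-5-11 was also run with the P-gp inhibitor tariquidar.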
Potency is the fitted concentration of half-maximal effect.

Row | SMILES | Potency | outcome
1 | COC(=O)Nc1ccc(-c2nc(N3CCOCC3)c3cnn(C4CCN(C(=O)OC)CC4)c3n2)cc1 | 1.64 µM (active) | –
2 | CN1CCN(c2cccc(Nc3nc4c(-c5ccc(S(C)(=O)=O)cc5)cccn4n3)c2)CC1 | inactive and 23.1 µM (active) | –
3 | CN(C)c1nc(Cc2ccc(NC(=O)c3ccc(C(F)(F)F)cc3)cc2)nc(N(C)C)c1CC(=O)O | inactive | –
4 | O=C1C(c2c(O)[nH]c3ccccc23)=Nc2ccccc21 | inactive | –
5 | Cc1ccccc1C(C(=O)NC1CCCCC1)N(C(=O)CNc1ccc(C#N)cc1)c1cccc(F)c1 (stereo not drawn) | inactive | –
6 | CCC[C@@H](NC(=O)[C@@H]1[C@H]2CCC[C@@H]2CN1C(=O)[C@@H](NC(=O)[C@@H](NC(=O)c1cnccn1)C1CCCCC1)C(C)(C)C)C(=O)C(=O)NC1CC1 | inactive | –
7 | COc1cc2nccc(Oc3ccc(NC(=O)Nc4ccc(F)cc4F)c(F)c3)c2cc1OC | 7.31 µM (active) | –
8 | COc1ccc2ccc(=O)oc2c1CC=C(C)C | inactive | –
9 | CN[C@H]1[C@@H](O[C@@H]2[C@H](O[C@@H]3[C@@H](O)[C@@H](O)[C@@H](N=C(N)N)[C@@H](O)[C@@H]3N=C(N)N)O[C@H](C)[C@@]2(O)C=O)O[C@@H](CO)[C@@H](O)[C@H]1O | – | inactive [at 9.29 µM]
10 | COC(=O)[C@H](c1ccccc1Cl)N1CCc2sccc2C1 | inactive | –
11 | CN(C)c1ccccc1CN1CCCN(Cc2ccccc2N(C)C)C1c1ccncc1 | inactive | –
12 | CNc1nc(Nc2ccc(C(=O)N3CCOCC3)cc2OC)ncc1Cl | inactive | –

Assay: P-glycoprotein substrates identified in KB-8-5-11 adenocarcinoma cell line, qHTS therapeutic library screen (AID 1346987); note: nearly all actives have a fitted effect of over 65% in size
Conditions: KB-8-5-11 (P-gp overexpressing) viability, CellTiter-Glo, 72 h; series mostly up to 44.5 µM
Summary of the method: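 Human cervical adenocarcinoma KB-8-5-11 cells, selected in colchicine to over-express P-gp and assayed without it, were exposed for 72 h to titrated compounds. An ATP-based luminescent viability signal gave AC50.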

Row | SMILES | Potency | activity change, negative = cytotoxicity
13 | COC(=O)Nc1ccc(-c2nc(N3CCOCC3)c3cnn(C4CCN(C(=O)OC)CC4)c3n2)cc1 | 469 nM (active) and 1.46 µM (active) | –
14 | CN1CCN(c2cccc(Nc3nc4c(-c5ccc(S(C)(=O)=O)cc5)cccn4n3)c2)CC1 | inactive and 20.6 µM (active) | –
15 | CC1=C(C(=O)Nc2cc3cn[nH]c3cc2F)C(c2ccc(C(F)(F)F)cc2)CC(=O)N1 (stereo not drawn) | inactive | –
16 | CCC(c1ccc(O)cc1)C(CC)c1ccc(O)cc1 (stereo not drawn) | inactive | –
17 | COc1cc(C=CC(=O)O)ccc1O | inactive | –
18 | COc1ccc(C=CC(=O)Nc2ccccc2C(=O)O)cc1OC | inactive | –
19 | CN(C)c1nc(Cc2ccc(NC(=O)c3ccc(C(F)(F)F)cc3)cc2)nc(N(C)C)c1CC(=O)O | inactive | –
20 | O=C1C(c2c(O)[nH]c3ccccc23)=Nc2ccccc21 | inactive | –
21 | Cc1ccccc1C(C(=O)NC1CCCCC1)N(C(=O)CNc1ccc(C#N)cc1)c1cccc(F)c1 (stereo not drawn) | inactive | –
22 | CNC1CCC(N(Cc2cccc(-c3ccncc3)c2)C(=O)c2sc3ccccc3c2Cl)CC1 (stereo not drawn) | 11.8 µM (active) and 20.6 µM (active) | –
23 | CCOC(=O)N1c2ccc(C(F)(F)F)cc2[C@@H](N(Cc2cc(C(F)(F)F)cc(C(F)(F)F)c2)C(=O)OC)C[C@H]1CC | inactive | –
24 | CC(C)[C@H](O)C(=O)N[C@@H](C)C(=O)N[C@@H]1C(=O)N(C)CCc2ccccc21 | inactive | –
25 | CCC[C@@H](NC(=O)[C@@H]1[C@H]2CCC[C@@H]2CN1C(=O)[C@@H](NC(=O)[C@@H](NC(=O)c1cnccn1)C1CCCCC1)C(C)(C)C)C(=O)C(=O)NC1CC1 | inactive | –
26 | COc1cc2nccc(Oc3ccc(NC(=O)Nc4ccc(F)cc4F)c(F)c3)c2cc1OC | 7.31 µM (active) | –
27 | COc1ccc2ccc(=O)oc2c1CC=C(C)C | inactive | –
28 | CCN1CCN(c2ccc(Nc3cc(N(C)C(=O)Nc4c(Cl)c(OC)cc(OC)c4Cl)ncn3)cc2)CC1 | inactive and 16.4 µM (active) | –
29 | CN(C)N=Nc1nc[nH]c1C(N)=O | 1.87 µM (active) | –
30 | C=CC[N+]1([C@H]2C[C@H]3[C@@H]4CC[C@H]5C[C@H](O)[C@@H](N6CCOCC6)C[C@]5(C)[C@@H]4CC[C@]3(C)[C@H]2OC(C)=O)CCCC1 | inactive | –
31 | CN[C@H]1[C@@H](O[C@@H]2[C@H](O[C@@H]3[C@@H](O)[C@@H](O)[C@@H](N=C(N)N)[C@@H](O)[C@@H]3N=C(N)N)O[C@H](C)[C@@]2(O)C=O)O[C@@H](CO)[C@@H](O)[C@H]1O | – | 9.82% [at 9.29 µM] (inactive)
32 | O[C@@H](COc1cccc2ncccc12)CN1CCN(C2c3ccccc3[C@@H]3[C@H](c4ccccc42)C3(F)F)CC1 (stereo partly drawn) | inactive | –
33 | O=C(c1ccc(F)c(F)c1Nc1ccc(I)cc1F)N1CC(O)([C@H]2CCCCN2)C1 | 20.9 µM (active) | –
